In one assay the test system is Plasmodium falciparum Sir2 (PF13_0152, Sir2A). Nature of the assay: Plasmodium falciparum Sir2A binding compounds – biochemical, small-molecule microarray, 635 nm fluorescence, primary screen (AID 1098).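 Note: score merges spot fluorescence intensity with its signal-to-noise ratio.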 Conditions: fluorescence 635 nm, higher = more signal.
As to `COc1cc(C(O)C2C=CC3C(=O)N(c4ccccc4)C(=O)C3N2Nc2ccccc2F)cc(OC)c1OC` (stereo not drawn), the composite z-score came to 1.41.
Take `C=CCN1C(=O)[C@@]2(O[C@@H](CCn3cc([C@H](O)c4ccccc4)nn3)[C@H]([Si](C)(C)c3ccc(OC)cc3)[C@H]2C)c2cc(N3C(=O)c4cccc5cccc3c45)ccc21`: the composite z-score amounted to 0.0764.
On the same count and under the same terms, then `COC(=O)[C@H](Cc1ccc(O)cc1)N[C@@H](/C=C/C1CC1)[C@H](O)Cc1ccccc1`, with -0.61; and `COc1ccc([Si](C)(C)[C@@H]2[C@@H](CC(=O)N3CCC[C@H]3CO)O[C@]3(C(=O)N(Cc4cccc(N5CCCCC5=O)c4)c4ccccc43)[C@H]2C)cc1`, with 1.29; and `O=C1C[C@@](C(=O)O)(c2ccc([N+](=O)[O-])cc2)[C@@H](c2ccc(CO)cc2)N1C1CCCCC1`, with 0.869.
Still for that read-out and setting: then `CCOC(=O)c1cn(C[C@H](Cc2ccccc2)NC(=O)N[C@H](CO)CCc2oc(C(C)=O)c(C(=O)OC)c2C(=O)OC)nn1`, with 0.559; and `NCCCCCCNC(=O)[C@@H]1C[C@@H]2C(=O)N3CCC[C@H]3C(=O)N2[C@@H]1c1cccc(OCCO)c1`, with 1.23.
The same measure, in the same setting: then `COCCOC(=O)N1C(=O)[C@@]2(c3cc(C#CCCO)ccc31)[C@H](C(N)=O)[C@H]1C(=O)O[C@H](c3ccccc3)[C@H](c3ccccc3)N1[C@@H]2c1ccccc1OCCO`, with 1.59.

System in the next assay: not listed separately
Kind of assay: probe aDKK1 binding to arrayed compounds – biochemical, biotinylated probe, 635/667 nm fluorescence, primary screen (AID 1099).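 Note: score merges 667nm spot fluorescence with signal to noise across triplicate slides; reference of the scale not given here.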 The following applies: small-molecule microarray, higher = more signal.
The molecule `CC(C)(C)N1CC=CC23O[C@@H]4/C=C\CCCOC(=O)C4[C@H]2C(=O)N(CCCO)[C@@H]3C1=O` (stereo partly drawn) came in with a composite z-score of -0.396.
The same measure, in the same setting: as for `Cc1ccc(S[C@]2(C(=O)NCCCN(C)C)CC(=O)N(C3Cc4ccccc4C3)[C@@H]2c2ccc(CO)cc2I)cc1`, the figure is 0.182.
On the same count and under the same terms, then `CCOc1cc(C(O)C2C=CC3C(=O)N(c4ccccc4)C(=O)C3N2Nc2ccccc2F)ccc1O` (stereo not drawn), with 1.42.
On to `Cc1ccc(F)cc1S(=O)(=O)N[C@H]1CCN(Cc2ccc(OC(C)C)cc2)C1`, for which the composite z-score is -0.322.
Still for that read-out and setting: as for `COC(=O)C(CC#Cc1ccc2c(c1)[C@]1(C(=O)N2)[C@H](c2ccc(OCCO)cc2)N2[C@H](c3ccccc3)[C@H](c3ccccc3)OC(=O)[C@H]2[C@@H]1C(=O)N1CCCCCCC1)C(=O)OC`, the figure is 2.65; as for `[N-]=[N+]=Nc1ccccc1C[C@]1(C(=O)N2CCOCC2)N=C(c2ccc(OCCCO)cc2)O[C@H]1c1ccccc1N=[N+]=[N-]`, 0.651; as for `O=C(NC1CC1)[C@@H]1c2ccccc2C(=O)N(Cc2ccc(OC(F)(F)F)cc2)[C@H]1c1ccc(CO)cc1`, -0.082.
Consider `CN(C)CCCC[C@@H]1NC(=O)[C@H]2C[C@@H](C(=O)O)[C@@H](c3ccc(O)cc3)N2C1=O`, for which the composite z-score turned out to be 2.45.
`CO[C@H]1O[C@H](CO)[C@@H](OC(=O)Nc2ccccc2)[C@H](OC(=O)Nc2ccccc2)[C@H]1OC(=O)Nc1ccccc1` registered a composite z-score of -0.0074.
The same measure, in the same setting: as for `[N-]=[N+]=NCc1ccccc1[C@@H]1OC(c2ccc(OCCCO)cc2)=N[C@]1(Cc1ccccc1N=[N+]=[N-])C(=O)O`, the figure is 1.35; as for `CC(C)=CCCC(C)=CC(O)C1C=CC2C(=O)NC(=O)C2N1Nc1ccc(Cl)cc1Cl` (stereo not drawn), 0.34.
Molecule `CC(C)C(=C=CC[C@H](O)c1ccccc1OCCO)C[C@H](O)c1cc(Cl)cc(Cl)c1O` came in with a composite z-score of -0.0965.
The same measure, in the same setting: as for `COc1ccc(C(=O)Nc2ccc3c(c2)[C@@]2(O[C@H](CCO)[C@@H]([Si](C)(C)c4ccc(OC)cc4)[C@@H]2C)C(=O)N3Cc2ccccc2)cc1`, the figure is -0.267.
On the same count and under the same terms, then `CC(C)(C)OC(=O)CC[C@@]1(C(=O)NCCN2CCOCC2)N=C(c2ccc(OCCCO)cc2)O[C@@H]1c1ccccc1CN=[N+]=[N-]`, with 0.455; and `CC(C)C(CO)N1C(=O)[C@@H]2C3C(=O)OCCC/C=C\[C@H]3OC23C=CCN(Cc2ccccc2)C(=O)[C@@H]13` (stereo partly drawn), with -0.0827.
On the same count and under the same terms, then `COC(=O)C(CC#Cc1ccc2c(c1)[C@]1(C(=O)N2)[C@H](C(=O)N2CCc3cc(OC)c(OC)cc3C2)[C@H]2C(=O)O[C@H](c3ccccc3)[C@H](c3ccccc3)N2[C@@H]1c1ccccc1OCCO)C(=O)OC`, with 0.581; and `CC(C)=CCCC=C(C)C(O)C1C=CC2C(=O)N(c3ccccc3)C(=O)C2N1Nc1ccc(C#N)cc1` (stereo not drawn), with 0.473; and `C=CCC(OC(C)=O)[C@@H]1[C@@H](N(Cc2cccc3ccccc23)C(=O)Cc2ccc(OC)cc2)c2cc(OCCCO)ccc2N1C(=O)Cc1ccc2ccccc2c1` (stereo partly drawn), with -0.237.
Consider `CN1C(=O)C2C=CC(C(O)c3ccc(-c4ccccc4)s3)N(NC(=O)OC(C)(C)C)C2C1=O` (stereo not drawn), for which the composite z-score was determined as 0.625.
In the case of `COC(=O)[C@@]1(Cc2ccccc2)N=C(c2ccc(OCCCO)cc2)O[C@H]1c1ccccc1CN=[N+]=[N-]`, the composite z-score came to 0.287.

The record behind these values is PubChem BioAssay.
